FBW7 activator – activators of human E3 ligase FBW7. Q969H0. AlphaScreen FBW7–phospho-cyclin E peptide binding, activator screen. normalized activity (activation), % at 26.1 µM. hit rate 0.13% among 650,000; in the data active = normalized activity above about 1.9%;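 also: purified mutant Fbw7 with reduced substrate affinity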
GPR151 activ – activators of human GPR151 | Q8TDV0 | PathHunter beta-arrestin GPR151 cells, luminescence | activation, % at 11.2 µM | hit rate 1% among 650,000 | AID 1508602; in the data active = activation above about 4.9%;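 also: 0% = median of compound wells and 100% = cells with positive control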
MITF primary – inhibitors of human MITF; O75030; AlphaScreen MITF homodimerization, bead proximity signal; inhibition, % at 2.6 µM; hit rate 0.91% among 650,000; AID 1259374; in the data active = inhibition above about 50%;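 also: 0% = vehicle wells with protein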
TEAD-YAP inh – TEAD-YAP interaction inhibition | HEK-TIYL cells, TEAD-Gal4/YAP UAS-luciferase luminescence | hit rate 1.4% among 640,000 | AID 1259422 | inhibition, % at 9.12 µM; in the data active = inhibition above about 32%;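 also: 0% = median of test compound wells and 100% = reference inhibitor wells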
GPR151 conf act – confirmation of human GPR151 activators | shares compounds with GPR151 activ | GPR151 PathHunter beta-arrestin cells, luminescence, 90 min; % of EA-reagent control over plate median | activation, % at 11.2 µM | 6,700 tested, under 10 active | AID 1508609;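 active = mean percent activation across replicates above the confirmation screen cutoff of 4.91%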
GPR119 ag – counter-screen for GPR151 activators: effect on human GPR119; shares compounds with GPR151 activ; GPR119 PathHunter beta-arrestin cells, luminescence, 90 min; 0 = compound-well median, 100 = enzyme-acceptor control; activation, % at 11.2 µM; hit rate 0.3% among 6,700;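 active = mean percent activation in the counterscreen above 29.09%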;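 also: counterscreen on off-target GPR119 to flag nonselective hits from the GPR151 activator screen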
Target sequence (Q8TDV5 whole entry, looked up): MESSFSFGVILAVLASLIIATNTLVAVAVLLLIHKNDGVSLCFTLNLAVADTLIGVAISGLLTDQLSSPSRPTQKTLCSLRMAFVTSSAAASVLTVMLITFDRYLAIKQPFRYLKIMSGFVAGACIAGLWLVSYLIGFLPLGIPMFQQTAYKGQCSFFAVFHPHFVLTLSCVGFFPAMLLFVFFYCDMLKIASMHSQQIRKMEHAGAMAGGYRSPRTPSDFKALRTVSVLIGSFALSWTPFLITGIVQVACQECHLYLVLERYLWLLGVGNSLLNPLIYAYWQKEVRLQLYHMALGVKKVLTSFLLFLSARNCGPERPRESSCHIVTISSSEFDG
An asterisk follows results filed as active; nt = not tested or not shown; ! = a repeat was not active. Only some compounds are listed: those with a hit (about 3.5% of all), similar ones and a draw of the others.

SMILES	FBW7 activator	GPR151 activ	MITF primary	TEAD-YAP inh	GPR151 conf act	GPR119 ag
Cc1ccnc(SCC(=O)N2CCc3ccccc32)n1	0	5.4*	-6	-40	0	9
O=[N+]([O-])c1ccccc1S(=O)(=O)c1ccccc1[N+](=O)[O-]	1	5.5*	16	10	0	-1
CCOCCCNC(=O)C1CCN(Cc2ccc(OC)cc2OC)CC1	0	0	12	6	nt	nt
CCn1c(-c2cccc(Cl)c2)n[nH]c1=S	0	-1	12	5	nt	nt
CCN(CC)C(=O)NCc1noc2ccccc12	0	5.3*	0	-7	1	6
COC(=O)c1cc(-c2ccccc2)n(CC(=O)O)c1C	0	5.5*	-7	-26	-1	-9
CCOc1ccc(-n2c(=S)sc3c(=O)n(-c4ccccc4)c(SCc4nc5ccccc5[nH]4)nc32)cc1	1	-3	-4	2	nt	nt
O=C(NC(=S)Nc1ccc(N2CCCCC2)c(Cl)c1)c1ccccc1	0	0	9	13	nt	nt
COc1ccccc1N1CCN(Cc2nc(-c3ccc(Cl)cc3)no2)CC1	0	-1	3	8	nt	nt
CCc1ccccc1N(CC(=O)Nc1ccc(F)c(F)c1)S(C)(=O)=O	0	6.7*	1	-11	0	-9
COc1ccc(OC)c(C2NC(C(=O)O)C3C(=O)N(c4cccc(C(=O)O)c4)C(=O)C23)c1 (centres undefined)	0	5.0*	-3	4	0	1
Cc1cccc(NC(=O)c2cc3nc(-c4ccc(Cl)cc4)cc(C(F)(F)F)n3n2)c1	0	0	16	-5	nt	nt
O=C(Nc1ccccc1)N[C@H]1C[C@H]2C(=O)N3CCC[C@@H]3C(=O)N2C1	1	10*	15	-15	2	19
CC(=O)c1c(C)[nH]c(C(=O)N2CCN(c3ccccc3)CC2)c1C	0	13*	14	5	-1	-3
O=C(NCCc1ccccc1)c1cc(Sc2ccc(Cl)cc2)nc2ccccc12	0	-1	4	2	nt	nt
Cc1ccc(OC(C)C(=O)Nc2ccc(S(=O)(=O)N3CCCC3)cc2)cc1 (centres undefined)	0	1	-13	0	nt	nt
O=C(Nc1ccc2c(c1)OCO2)C1CC12CCN(C(=O)c1ccc(-n3ccnc3)cc1)CC2 (centres undefined)	0	2	-9	4	nt	nt
O=C(NC1CCCC1)C(c1ccncc1)N(C(=O)NCc1cccs1)c1ccncc1 (centres undefined)	0	10*	-11	-12	0	2
Cc1ccc(C(=O)COC(=O)CN2C(=O)C3C4CCC(C4)C3C2=O)cc1[N+](=O)[O-] (centres undefined)	0	-1	-14	-7	nt	nt
Cc1nc(CNc2nncc(-c3ccc(Cl)cc3)n2)cs1	0	9.4*	0	-24	-1	3
N=S(=NS(=O)(=O)c1ccccc1)(c1ccccc1)c1ccccc1	0	-1	-11	1	nt	nt
COc1cc(Br)cc(CN2CCN(C=O)CC2)c1O	0	7.3*	-18	4	1	2
Cc1cc(NC(=O)COCc2cc(-c3ccc4c(c3)OCO4)on2)no1	0	0	7	-2	nt	nt
COc1ccc(Cc2nnc(SCC(=O)Nc3ccccc3OC)n2-n2cccc2)cc1	0	11*	3	17	-1	-18
Cc1ccc(Cl)cc1NC(=O)CC(O)(C(F)(F)F)C(F)(F)F	0	5.2*	-17	6	0	6
SMILES	FBW7 activator	GPR151 activ	MITF primary	TEAD-YAP inh	GPR151 conf act	GPR119 ag
CCCC(=O)Nc1ccccc1NC(=O)COc1ccc([N+](=O)[O-])cc1	0	-1	12	1	nt	nt
COc1ccc(NC(=O)c2cc3cc(Cl)ccc3oc2=O)cc1	0	6.3*	-2	-4	0	15
COc1ccccc1N/C(N)=N/c1nc(C(F)(F)F)cc(=O)[nH]1	0	5.1*	-9	7	-1	-8
NC(=O)/C(=C\c1ccco1)NC(=O)c1ccccc1Br	0	6.6*	11	0	2	3
COc1ccc(CCc2nnc(CCC(=O)NCCc3ccccc3F)o2)cc1	0	6.5*	1	-4	0	-4
Nc1cccc2c1C(=O)N(CCCCCCCN1C(=O)c3cccc(N)c3C1=O)C2=O	1	-1	3	12	nt	nt
c1ccc(CNc2ncnc3c2cnn3-c2ccccc2)cc1	0	0	14	12	nt	nt
COc1ccc(/C=c2\sc3nc(=O)c(C)nn3c2=O)cc1OC	0	0	8	12	nt	nt
Cn1c(COc2ccc(Cl)cc2)nnc1SCC(=O)NCC(F)(F)F	0	5.1*	3	0	2	4
CN(CC(=O)c1ccc2cc[nH]c2c1)Cc1ccccc1	1	5.3*	14	-20	0	-7
COc1ccc(NS(=O)(=O)c2cc(C)ccc2OC)cc1OC	1	-2	3	0	nt	nt
CN(CC1COCCO1)C(=O)c1cc(COc2c(F)cccc2F)on1 (centres undefined)	0	16*	6	-9	0	2
CCc1noc(C)c1C(=O)OCC(=O)Nc1cc(C)on1	0	5.3*	16	5	2	2
CC(O)CNC(=O)C1CCN(Cc2ccc(OCc3ccccc3)cc2)CC1 (centres undefined)	1	1	34	-14	nt	nt
Cc1cc(N/N=C/c2cccc([N+](=O)[O-])c2)nc(-c2ccccc2)n1	0	5.0*	-8	-1	0	7
COc1ccccc1CNC(=O)c1nnn(Cc2ccc(Br)cc2)c1N	0	0	14	10	nt	nt
Cn1c(SCCCN2C(=O)c3ccccc3C2=O)nnc1-c1cccs1	0	1	8	4	nt	nt
N#C/C(=C\c1cccs1)C(=O)Nc1ccc([N+](=O)[O-])cc1Br	0	6.4*	7	0	1	6
CC(=O)c1cccc(NC(=O)c2ccoc2C)c1	0	5.9*	-4	4	-1	-9
O=c1[nH]n(CN2CCOCC2)c(=O)c2ccccc12	0	2	8	9	nt	nt
CN1/C(=C/C=C(C#N)C#N)C=Cc2ccccc21	0	0	9	-9	nt	nt
Cc1ccc(CN2CCN(C(=O)c3ccccc3)CC2)cc1	0	0	47	-2	nt	nt
CCOC(=O)CSC1=C(C#N)C(c2ccco2)C(C(=O)Nc2ccccc2)=C(C)N1 (centres undefined)	1	5.0*	-3	-8	1	-1
CCOC(=O)C1=[N+]([O-])OC(C(=O)OCC)C1CC(C)=O (centres undefined)	0	-1	48	-4	nt	nt
Cc1ccccc1OCC(=O)NNC(=O)C1c2ccccc2Oc2ccccc21	0	6.0*	7	7	-1	-2
